# Reference: ChEMBL document CHEMBL3433997, “St. Jude Leishmania screening dataset” (2016)
# Legend:
# Assay type in all cases: functional
# [1] = biological target: Solute carrier family 2, facilitated glucose transporter member 1 (Homo sapiens) (UniProt P11166); assay: ST_JUDE_LEISH: Cytotoxicity at 2uM final concentration against transgenic Leishmania Mexicana promastigotes LmGLUT1 that are glucose transport deficient and complemented with the human glucose transporter GLUT1. Activity is measured by DNA content using SYBR green in vitro
# Sequence of Solute carrier family 2, facilitated glucose transporter member 1 (Homo sapiens) (P11166 whole entry): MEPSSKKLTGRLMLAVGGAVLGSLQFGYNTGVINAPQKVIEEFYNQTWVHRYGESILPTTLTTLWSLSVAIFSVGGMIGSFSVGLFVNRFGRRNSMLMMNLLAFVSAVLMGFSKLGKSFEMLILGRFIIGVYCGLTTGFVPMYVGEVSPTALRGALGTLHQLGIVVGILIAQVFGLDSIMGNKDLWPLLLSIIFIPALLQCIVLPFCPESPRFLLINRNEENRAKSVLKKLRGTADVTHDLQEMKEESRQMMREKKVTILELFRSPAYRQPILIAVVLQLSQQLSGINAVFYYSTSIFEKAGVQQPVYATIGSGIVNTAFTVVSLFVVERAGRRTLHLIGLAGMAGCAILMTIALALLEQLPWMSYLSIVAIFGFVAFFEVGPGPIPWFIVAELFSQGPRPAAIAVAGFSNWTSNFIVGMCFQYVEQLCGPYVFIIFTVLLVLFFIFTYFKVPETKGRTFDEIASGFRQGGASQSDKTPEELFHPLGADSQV
# [2] = biological target: Hexose transporter 1 (Plasmodium falciparum) (UniProt O97467); assay: ST_JUDE_LEISH: Cytotoxicity at 2uM final concentration against transgenic Leishmania Mexicana promastigotes LmPfHT that are glucose transport deficient and complemented with the Plasmodium falciparum hexose transporter. Activity is measured by DNA content using SYBR green in vitro
# [3] = biological target: Glucose transporter (Leishmania mexicana) (UniProt O61059); assay: ST_JUDE_LEISH: Cytotoxicity at 2uM final concentration against transgenic Leishmania Mexicana promastigotes LmGT2 that are glucose transport deficient and complemented with the L. Mexicana glucose transporter 2. Activity is measured by DNA content using SYBR green in vitro
Structure (SMILES),inhibition [1] [%],inhibition [2] [%],inhibition [3] [%]
COc1cccc(Nc2nccc(NCC(O)c3ccc(C(F)(F)F)cc3)n2)c1 (stereo unspecified),7.45,8.55,2.75
COc1ccc2nccc([C@@H](O)CN3CCC(NCc4ccc5c(c4)NC(=O)C(C)S5)CC3)c2c1 (stereo partly specified),12.2,1.99,4.38
CCC(=O)Nc1nnc(Cc2ccc(OC)c(OC)c2)s1,9.1,10.1,6.69
Cc1cc(CNCC2CCC(CNCCCc3ccccc3)CC2)ccc1O (stereo unspecified),9.97,8.79,7.65
Cc1ccc(CNC(=O)[C@H](CCCN)Nc2cc(C)nc(NCC3CCCCC3)n2)cc1,1.46,1.17,0.32
Cc1cccc(/C=C/C(=O)NC2CCC(N3CCC(c4ccccc4C)CC3)CC2)c1 (stereo unspecified),-2.65,-2.79,-0.99
CC(C)CCN(Cc1cncn1Cc1ccccc1F)C(=O)c1cncc(-c2ccccc2)c1,2.26,5.35,3.59
FC(F)(F)c1ccc(-c2ccc(CNC3CCN(CCN4CCOCC4)CC3)cc2)cc1,1.09,0.81,3.26
O=C(Nc1ccc(CCN2CCC(c3nc(COCC(F)(F)F)c(-c4ccccc4)o3)CC2)cc1)c1ccc(F)cc1,2.62,2.23,-0.66
COc1ccc(Cc2c(N)nc3nc(N)nc(N)c3c2C)cc1,1.48,3.73,3.1
CCOc1ccc(C2CCN(CCCCNC(=O)c3ccc(NC(=O)c4ccc(Cl)cc4)cc3)CC2)c(CC)c1,0.2,-0.09,-0.33
COc1ccc(CNC2CCN(C)CC2)cc1-c1ccc(S(=O)(=O)NCc2ccccc2)s1,9.42,11.8,11.2
C=CC(C)C1OC(=O)c2cc(OC)cc(OC)c21 (stereo unspecified),92.2,89,86.8
N=C(NCCCCCCCCNC(=N)Nc1ccc(Cl)cc1)Nc1ccc(Cl)cc1,5.92,0.99,8.78
O=C(/C=C/c1ccc(Cl)c(Cl)c1)NCCCCN1CCCN(C(=O)Nc2ccc(Cl)c(Cl)c2)CC1,-2.19,0.32,-1.91
O=C(Nc1ccc(OC2CCN(Cc3ccc(F)cc3)CC2)c(Cl)c1)c1ccoc1,2.65,2.09,3.99

Structure (SMILES),inhibition [1] [%],inhibition [2] [%],inhibition [3] [%]
Nc1nc(Nc2cccc(Cl)c2)ncc1C(=O)NCc1ccncc1,9.01,7.86,8.62
CC(C)c1cccc(C(C)C)c1NC(=O)NNC(=O)c1ccc(CCN2CCC(c3nc(COCC(F)(F)F)c(-c4ccc(F)cc4)o3)CC2)cc1,10.8,11.4,12.7
Clc1ccc(Nc2nc3ccc(Cl)cc3nc2Nc2ccc(Cl)cc2)cc1,7.56,6.73,7.3
Clc1ccc(OC2CCC(Cn3ccnc3)(c3ccc(Cl)cc3Cl)CC2)c(Cl)c1 (stereo unspecified),6.14,3.28,-0.14
CN1CCCN(Cc2ccc(-c3ccc(NC(=O)c4ccc(C#N)cc4)cc3)cc2)CC1,0.69,-0.51,-0.13
CO/C(=C\C=C\c1cc2cc(Cl)c(Cl)cc2[nH]1)C(=O)NC1CCN(CCNc2ccccc2)CC1,-1.91,-1.2,0.08
CC(=O)c1cccc(NC(=O)c2ccc(Cl)c(S(=O)(=O)N3CCc4ccccc43)c2)c1,12.1,11.9,12
CCc1c[nH]c2c(N3CCCCS3(=O)=O)cc(C(=O)N[C@@H](Cc3ccccc3)[C@H](O)CNCc3cccc(OC)c3)cc12,0.82,-0.07,-0.23
N#Cc1ccc2c(c1)CCN(CCC1CCC(NC(=O)/C=C/c3ccc4ccccc4c3)CC1)CC2 (stereo unspecified),-0.35,-1.71,-1.14
CC1CCC(C[C@@H](C(=O)N[C@@H](CCC(=O)N2CCCCC2)C(=O)Nc2nccs2)[C@H](C(C)C)N(O)C=O)CC1 (stereo partly specified),3.85,4.16,3.44
COc1ccc(OCCCN2CCCCC2)cc1S(=O)(=O)c1ccc(OCc2ccc(C(F)(F)F)cc2)cc1,2.4,0.01,2.1
O=C(/C=C/c1ccc(Cl)c(Cl)c1)NCCCCCN1CCN(C(=O)Nc2ccc(C(F)(F)F)cc2)CC1,2,1.98,0.71
COc1cc(Cc2cnc(N)nc2N)cc(OCCn2ccccc2=O)c1OC,2.42,2.33,1.46
CN1CCC(Oc2ccc(CN3CC[C@H](NC(=O)c4ccc(F)c(F)c4)C3)c3ccccc23)C1 (stereo partly specified),1.65,1,2.7
O=C(NC1CCN(c2ccnc3ccccc23)C1)c1cccc(C(F)(F)F)c1 (stereo unspecified),2.99,1.24,1.91
CCCNCc1ccc(-c2ccc(CN(C(=O)c3nn(-c4ccccc4)nc3C)C3CCOCC3)cc2)nc1,-0.49,-0.28,-1.66
